FLuc modulator – qHTS profiling assay for firefly luciferase inhibitor/activator using purifed enzyme and Km concentrations of substrates (counterscreen for miR-21 project) | Luciferin 4-monooxygenase (Photinus pyralis), P08659 | AID 588342, 2011 | 360,000 compounds, 6.9% hits | purified FLuc, Km substrates, luminescence inhibition | Potency, µM (top dose mostly 57.5 µM), actives largely listed as inhibitors; note: nearly all actives have a fitted effect of over 55% in size
Target sequence (P08659 whole entry, looked up): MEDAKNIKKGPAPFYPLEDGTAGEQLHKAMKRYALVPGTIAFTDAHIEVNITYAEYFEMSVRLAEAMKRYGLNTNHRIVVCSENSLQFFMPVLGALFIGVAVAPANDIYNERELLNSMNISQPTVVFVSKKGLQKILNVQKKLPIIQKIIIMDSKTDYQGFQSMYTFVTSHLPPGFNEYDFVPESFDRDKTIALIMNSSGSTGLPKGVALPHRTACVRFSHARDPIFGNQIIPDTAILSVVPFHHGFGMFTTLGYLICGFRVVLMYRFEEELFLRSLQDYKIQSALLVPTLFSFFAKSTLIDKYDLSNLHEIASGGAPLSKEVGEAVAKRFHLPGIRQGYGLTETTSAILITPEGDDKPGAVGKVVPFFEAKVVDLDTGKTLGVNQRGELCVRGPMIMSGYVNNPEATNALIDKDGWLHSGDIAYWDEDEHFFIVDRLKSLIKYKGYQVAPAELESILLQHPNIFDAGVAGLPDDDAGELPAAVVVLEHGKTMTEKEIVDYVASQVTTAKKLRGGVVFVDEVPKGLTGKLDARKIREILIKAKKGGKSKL
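Biochemical qHTS of compounds, final roughly 60 µM downward over six points, against 10 nM purified firefly luciferase using Km concentrations of substrates (10 uM D-luciferin, 10 uM ATP) in Tris acetate pH 7.5 buffer; luminescence output.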
SMN2 splice up – qHTS Assay for Enhancers of SMN2 Splice Variant Expression; HEK293 SMN2-luciferase splicing reporter, luminescence, 30-36 h; Potency, µM (titrated, usually from 46.1 µM), hits mostly activators; 210,000 compounds, 2.8% hits; AID 1458, 2008; note: nearly all actives have a fitted effect of over 55% in size
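HEK293 cells carry an SMN2 minigene-luciferase reporter in which exon 7 inclusion puts luciferase in frame. Cells were seeded at 2000 cells/well, attached for 10-12 hours, then exposed to compounds for 30-36 hours at 37C before ONE-Glo luminescence.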
Rab9 promoter act – qHTS Assay for Rab9 Promoter Activators; Potency, µM (highest dose often 9.22 µM), actives largely listed as activators; 320,000 compounds, 2.8% hits; Huh7 Rab9 promoter-luciferase reporter, luminescence, 24 h; AID 485297, 2010; note: nearly all actives have a fitted effect of over 60% in size
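Stable Rab9-luc Huh7, 1500 cells/well, 2 h settle; cmpd in DMSO, 24 h, 37 °C/5% CO2; luciferase reagent 10 min RT; luminescence.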
NPC1 prom act – qHTS Assay for NPC1 Promoter Activators. Huh7 NPC1 promoter luciferase reporter, 24 h. Potency, µM (highest dose often 9.22 µM), actives largely listed as activators. 320,000 compounds, 2.4% hits. AID 485313, 2010; note: nearly all actives have a fitted effect of over 60% in size
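Huh7 cells stably carrying NPC1 promoter–luciferase, plated in Opti-MEM with 10% FBS for 2 h, were exposed to compound in DMSO for 24 h at 37 °C; luciferase reagent was added for 10 min and luminescence read.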
KinaseGlo FLuc – Counterscreen for Luciferase (Kinase-Glo TM) Inhibition | Luciferin 4-monooxygenase (Photuris pensylvanica), Q27757 | AID 1379, 2008 | Kinase-Glo luciferase, ATP luminescence, 8 min | 200,000 compounds, 0.28% hits | Potency, µM (series often up to 38.3 µM), actives largely listed as inhibitors; note: nearly all actives have a fitted effect of over 60% in size
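Substrate mix (final 50 mM imidazole pH 7.2, 50 mM KCl, 7 mM MgCl2, 10 uM ATP, 0.01% Tween 20, 0.05% BSA) plus pin-tool compound, then Kinase-Glo detection mix; 8 min ambient, luminescence read.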
ELG1 genotoxic – qHTS screen for small molecules that induce genotoxicity in human embryonic kidney (HEK293T) cells expressing luciferase-tagged ELG1; 330,000 compounds, 1.3% hits; Potency, µM (doses to about 46 µM), most hits filed as activators; HEK293T ELG1-luciferase reporter, luminescence, 16 h; note: nearly all actives have a fitted effect of over 60% in size
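Luminescence read-out: rising ELG1-luciferase signal, reflecting elevated ELG1 protein under genetic stress, flags genotoxic compounds. Cells were treated for 16 hr at 37 °C before ONE-Glo detection.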
Large screens that a line does not name were inactive. The list is not random: actives were taken first. Their share in the collection is about 7.5%. Calls come from the whole dose curve; as a rule, active = well fitted curve in the direction sought with a large enough effect; inconclusive = small, poorly fitted or top-dose-only effect, or another doubt; inactive = no such curve, though single readings can be large; an effect the other way counts as inactive or inconclusive.

CCCCCCSC1=C(C#N)C(=O)NC2(CCCCC2)S1	FLuc modulator 24µM, ELG1 genotoxic inconclusive
O=C(N/N=C/c1cccs1)c1n[nH]c2c1CCC2	FLuc modulator 3.4µM, SMN2 splice up 5µM, Rab9 promoter act inconclusive, NPC1 prom act inconclusive, KinaseGlo FLuc inconclusive, ELG1 genotoxic inconclusive
O=C(Nc1ccc(OC(F)(F)F)cc1)NC1CCC(Oc2ccc(C(=O)O)cc2)CC1 (stereo unspecified)	FLuc modulator inconclusive (no result: SMN2 splice up, KinaseGlo FLuc)
CCN(CC)C(=O)N1c2ccccc2C=Cc2ccccc21	SMN2 splice up 3.98µM
COc1cccc(-c2cc(C(=O)Nc3nc4ccccc4s3)c3ccccc3n2)c1	FLuc modulator 17µM
CC(C)CCNC(=O)c1cnc2sc(N3CCCCC3)nn2c1=O	none (no result: SMN2 splice up, Rab9 promoter act, NPC1 prom act, KinaseGlo FLuc, ELG1 genotoxic)
Clc1ccc(SCc2cn3ccccc3n2)cc1	FLuc modulator 9.5µM, SMN2 splice up 11µM, Rab9 promoter act 2.5µM, NPC1 prom act inconclusive, ELG1 genotoxic inconclusive
CNC(=O)c1cc2ccccc2o1	none
c1ccc(Cn2ccnc2-c2ccco2)cc1	FLuc modulator 21µM, ELG1 genotoxic inconclusive
Cc1ccc(/C=C2/CCc3c([nH]c4ccccc34)C2=O)cc1	FLuc modulator 0.757µM, SMN2 splice up 6.31µM, Rab9 promoter act 0.447µM, NPC1 prom act 0.501µM, ELG1 genotoxic inconclusive
N/C(=N\N=C/c1ccc(Br)cc1)N/N=C\c1ccc(Br)cc1	FLuc modulator 11µM, Rab9 promoter act inconclusive
CS(=O)(=O)N(CC(=O)NC1CC2CCC1C2)c1ccc(Oc2ccccc2)cc1 (stereo unspecified)	none
CN1C(=O)/C(=C/c2ccc(OC(=O)c3ccco3)cc2)SC1=S	none (no result: SMN2 splice up, KinaseGlo FLuc)
O=C(Nc1cccc(Cl)c1)c1cnc[nH]1	SMN2 splice up 11µM, Rab9 promoter act 4.5µM, NPC1 prom act 4µM, ELG1 genotoxic inconclusive (no result: KinaseGlo FLuc)
Cc1cc(/C([O-])=C(/C(=S)Nc2ccccc2)[n+]2ccccc2)c(C)n1-c1ccccc1	FLuc modulator 12µM, ELG1 genotoxic 10.3µM
CC(Oc1ccccc1F)C(=O)Nc1ccc2ccccc2c1 (stereo unspecified)	FLuc modulator inconclusive, SMN2 splice up 3.5µM
CC(=O)c1cccc(NC(=O)c2cc(-c3ccc(F)cc3)on2)c1	FLuc modulator inconclusive
CN(C)S(=O)(=O)c1ccc(C(=O)NCCS(=O)(=O)N2CCN(c3ccc(F)cc3)CC2)cc1	none (no result: SMN2 splice up, KinaseGlo FLuc)
COc1cc(/C=N/NC(=O)CNC(=O)c2ccc3c(c2)OCCO3)ccc1O	none
O=C(CNC(=O)c1ccccc1)NCC(=O)OCC(=O)c1ccc(F)cc1	none
CCc1ccccc1OCC(=O)NC1CCCC1	none
COc1ccc(-n2c(=O)c3c(c4cc(OC)ccc4n3C)n(CC(=O)N3CCCC3)c2=O)cc1	none (no result: SMN2 splice up, Rab9 promoter act, NPC1 prom act, KinaseGlo FLuc, ELG1 genotoxic)
COc1ccc(S(=O)(=O)N(CC(=O)Nc2ccc3c(c2)OCO3)c2ccc(C)cc2)cc1	FLuc modulator inconclusive (no result: Rab9 promoter act, NPC1 prom act, KinaseGlo FLuc, ELG1 genotoxic)
COc1ccc(CNC(=O)C(c2ccco2)N(C(=O)c2ccccn2)c2ccccc2)cc1 (stereo unspecified)	FLuc modulator 6.75µM, Rab9 promoter act 0.891µM, NPC1 prom act 0.891µM, ELG1 genotoxic inconclusive (no result: SMN2 splice up)
COc1ccccc1CNC(=O)CCNS(=O)(=O)c1cccc2nonc12	none (no result: SMN2 splice up, KinaseGlo FLuc)
COc1cc(/C=N/NC(=O)c2cc(C)oc2C)ccc1O	FLuc modulator inconclusive (no result: SMN2 splice up, KinaseGlo FLuc)
Brc1ccc2oc3c(N4CCOCC4)ncnc3c2c1	FLuc modulator 15µM, Rab9 promoter act inconclusive, NPC1 prom act inconclusive
COC(=O)CSc1cnc2ccccc2n1	none (no result: Rab9 promoter act, NPC1 prom act, ELG1 genotoxic)
CC(C)(C)c1ccc(C(=O)N/C(N)=N/c2nc3ccccc3o2)cc1	FLuc modulator inconclusive
Cc1ccc(S(=O)(=O)N2CCOC2CNC(=O)C(=O)NCc2ccncc2)cc1 (stereo unspecified)	none (no result: SMN2 splice up, KinaseGlo FLuc)
O=C(NCc1ccco1)c1ccc2c(c1)C(=O)c1ccccc1-2	FLuc modulator inconclusive, ELG1 genotoxic 15µM
